# ChEMBL document CHEMBL1961873, “Compounds: GSK PKIS; Assays: Nanosyn kinase panel” (2012)
# Several values for one entry are separate records, joined by “and”; a condition that tells them apart may be missing. Identical values can stand only once.
# Tests used:
# [1] = target: Dual specificity protein kinase CLK3 (Homo sapiens) (UniProt P49761); conditions: at 1 µM;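 also: each value is the mean inhibition of CLK3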
# [2] = target: Dual specificity tyrosine-phosphorylation-regulated kinase 1A (Homo sapiens) (UniProt Q13627); conditions: at 0.1 µM
# [3] = target: Dual specificity tyrosine-phosphorylation-regulated kinase 1A (Homo sapiens) (UniProt Q13627); conditions: at 1 µM
# [4] = target: Dual specificity tyrosine-phosphorylation-regulated kinase 1B (Homo sapiens) (UniProt Q9Y463); conditions: at 0.1 µM
# [5] = target: Dual specificity tyrosine-phosphorylation-regulated kinase 1B (Homo sapiens) (UniProt Q9Y463); conditions: at 1 µM
# [6] = target: T1, Dual specificity tyrosine-phosphorylation-regulated kinase 2 (Homo sapiens) (UniProt Q92630); conditions: at 0.1 µM
# T1 sequence (whole entry): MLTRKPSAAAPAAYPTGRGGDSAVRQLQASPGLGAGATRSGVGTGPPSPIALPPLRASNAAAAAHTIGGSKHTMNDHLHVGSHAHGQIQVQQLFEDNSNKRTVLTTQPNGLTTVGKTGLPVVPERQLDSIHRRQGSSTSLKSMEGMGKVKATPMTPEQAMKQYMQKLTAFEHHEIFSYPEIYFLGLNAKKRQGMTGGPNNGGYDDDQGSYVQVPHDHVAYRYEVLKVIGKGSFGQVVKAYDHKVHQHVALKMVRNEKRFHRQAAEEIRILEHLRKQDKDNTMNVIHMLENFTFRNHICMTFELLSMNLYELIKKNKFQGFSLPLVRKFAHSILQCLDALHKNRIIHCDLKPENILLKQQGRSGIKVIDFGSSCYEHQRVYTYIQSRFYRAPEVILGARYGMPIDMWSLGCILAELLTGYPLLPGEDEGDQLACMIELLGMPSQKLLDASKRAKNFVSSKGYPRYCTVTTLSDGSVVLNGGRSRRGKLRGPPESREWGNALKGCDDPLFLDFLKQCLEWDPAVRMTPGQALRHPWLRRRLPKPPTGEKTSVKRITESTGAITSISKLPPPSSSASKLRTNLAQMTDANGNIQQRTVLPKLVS
# [7] = target: T1, Dual specificity tyrosine-phosphorylation-regulated kinase 2 (Homo sapiens); conditions: at 1 µM
# [8] = target: Glycogen synthase kinase-3 alpha (Homo sapiens) (UniProt P49840); conditions: at 0.1 µM
# [9] = target: Glycogen synthase kinase-3 alpha (Homo sapiens) (UniProt P49840); conditions: at 1 µM
# [10] = target: Glycogen synthase kinase-3 beta (Homo sapiens) (UniProt P49841); conditions: at 0.1 µM
# [11] = target: Glycogen synthase kinase-3 beta (Homo sapiens) (UniProt P49841); conditions: at 1 µM
# [12] = target: Homeodomain-interacting protein kinase 1 (Homo sapiens) (UniProt Q86Z02); conditions: at 0.1 µM
# [13] = target: Homeodomain-interacting protein kinase 1 (Homo sapiens) (UniProt Q86Z02); conditions: at 1 µM
# [14] = target: T2, Homeodomain-interacting protein kinase 4 (Homo sapiens) (UniProt Q8NE63); conditions: at 0.1 µM
# T2 sequence (whole entry): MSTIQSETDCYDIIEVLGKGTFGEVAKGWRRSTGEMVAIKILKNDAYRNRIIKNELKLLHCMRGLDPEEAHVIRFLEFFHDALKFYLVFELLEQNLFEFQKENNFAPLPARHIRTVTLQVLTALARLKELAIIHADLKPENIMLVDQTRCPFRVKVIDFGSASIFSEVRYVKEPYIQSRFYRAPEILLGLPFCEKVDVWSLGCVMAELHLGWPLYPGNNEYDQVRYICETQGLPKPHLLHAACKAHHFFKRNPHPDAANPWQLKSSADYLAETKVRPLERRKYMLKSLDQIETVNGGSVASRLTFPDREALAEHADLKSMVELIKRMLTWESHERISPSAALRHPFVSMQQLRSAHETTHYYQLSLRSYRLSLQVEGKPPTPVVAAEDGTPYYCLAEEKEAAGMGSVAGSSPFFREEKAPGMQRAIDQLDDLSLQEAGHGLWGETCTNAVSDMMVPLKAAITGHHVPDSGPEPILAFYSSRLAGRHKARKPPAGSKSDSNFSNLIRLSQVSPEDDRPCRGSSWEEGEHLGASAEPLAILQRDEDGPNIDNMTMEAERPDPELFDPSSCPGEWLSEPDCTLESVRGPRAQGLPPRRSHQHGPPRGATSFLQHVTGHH
# [15] = target: T2, Homeodomain-interacting protein kinase 4 (Homo sapiens); conditions: at 1 µM
# [16] = target: Mitogen-activated protein kinase 9 (Homo sapiens) (UniProt P45984); conditions: at 0.1 µM
# [17] = target: Mitogen-activated protein kinase 9 (Homo sapiens) (UniProt P45984); conditions: at 1 µM
# [18] = target: Mitogen-activated protein kinase 1 (Homo sapiens) (UniProt P28482); conditions: at 0.1 µM
# [19] = target: Mitogen-activated protein kinase 1 (Homo sapiens) (UniProt P28482); conditions: at 1 µM
# [20] = target: Mitogen-activated protein kinase 3 (Homo sapiens) (UniProt P27361); conditions: at 0.1 µM;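 also: each value is a mean inhibition figure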
# Sequence of Mitogen-activated protein kinase 3 (Homo sapiens) (P27361 whole entry): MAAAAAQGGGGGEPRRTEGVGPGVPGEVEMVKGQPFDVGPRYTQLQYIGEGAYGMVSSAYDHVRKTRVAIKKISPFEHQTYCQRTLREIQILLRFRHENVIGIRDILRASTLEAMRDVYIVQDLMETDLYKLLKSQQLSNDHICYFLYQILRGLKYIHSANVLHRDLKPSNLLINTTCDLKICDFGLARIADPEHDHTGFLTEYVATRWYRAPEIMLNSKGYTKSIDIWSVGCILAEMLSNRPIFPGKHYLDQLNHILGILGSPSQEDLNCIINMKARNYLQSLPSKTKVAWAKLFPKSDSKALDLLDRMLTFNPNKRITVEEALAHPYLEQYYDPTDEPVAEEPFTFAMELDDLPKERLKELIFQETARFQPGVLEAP
# Sequence of Mitogen-activated protein kinase 1 (Homo sapiens) (P28482 whole entry): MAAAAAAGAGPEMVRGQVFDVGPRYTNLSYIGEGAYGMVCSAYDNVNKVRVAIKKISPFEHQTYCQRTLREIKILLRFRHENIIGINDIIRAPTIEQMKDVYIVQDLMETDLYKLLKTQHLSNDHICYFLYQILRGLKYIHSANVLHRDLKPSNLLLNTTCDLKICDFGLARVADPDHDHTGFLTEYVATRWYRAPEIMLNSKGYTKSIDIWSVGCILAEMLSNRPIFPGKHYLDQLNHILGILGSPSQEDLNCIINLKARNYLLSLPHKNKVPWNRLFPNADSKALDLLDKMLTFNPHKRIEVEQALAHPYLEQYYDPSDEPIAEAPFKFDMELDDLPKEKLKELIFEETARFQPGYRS
# Sequence of Dual specificity protein kinase CLK3 (Homo sapiens) (P49761 whole entry, looked up): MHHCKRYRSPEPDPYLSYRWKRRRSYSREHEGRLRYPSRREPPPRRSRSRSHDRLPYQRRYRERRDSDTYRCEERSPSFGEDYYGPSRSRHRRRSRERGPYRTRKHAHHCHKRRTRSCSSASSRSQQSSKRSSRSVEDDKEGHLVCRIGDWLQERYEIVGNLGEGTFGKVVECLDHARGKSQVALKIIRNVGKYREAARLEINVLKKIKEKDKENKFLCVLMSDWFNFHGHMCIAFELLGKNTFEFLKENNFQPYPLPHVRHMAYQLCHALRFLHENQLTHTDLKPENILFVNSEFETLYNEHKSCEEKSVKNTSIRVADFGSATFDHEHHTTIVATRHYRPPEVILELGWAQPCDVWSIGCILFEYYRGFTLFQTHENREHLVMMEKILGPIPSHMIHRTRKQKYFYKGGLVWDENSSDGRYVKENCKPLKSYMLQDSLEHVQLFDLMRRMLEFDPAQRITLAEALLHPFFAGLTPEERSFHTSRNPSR
# Sequence of Homeodomain-interacting protein kinase 1 (Homo sapiens) (Q86Z02 whole entry, looked up): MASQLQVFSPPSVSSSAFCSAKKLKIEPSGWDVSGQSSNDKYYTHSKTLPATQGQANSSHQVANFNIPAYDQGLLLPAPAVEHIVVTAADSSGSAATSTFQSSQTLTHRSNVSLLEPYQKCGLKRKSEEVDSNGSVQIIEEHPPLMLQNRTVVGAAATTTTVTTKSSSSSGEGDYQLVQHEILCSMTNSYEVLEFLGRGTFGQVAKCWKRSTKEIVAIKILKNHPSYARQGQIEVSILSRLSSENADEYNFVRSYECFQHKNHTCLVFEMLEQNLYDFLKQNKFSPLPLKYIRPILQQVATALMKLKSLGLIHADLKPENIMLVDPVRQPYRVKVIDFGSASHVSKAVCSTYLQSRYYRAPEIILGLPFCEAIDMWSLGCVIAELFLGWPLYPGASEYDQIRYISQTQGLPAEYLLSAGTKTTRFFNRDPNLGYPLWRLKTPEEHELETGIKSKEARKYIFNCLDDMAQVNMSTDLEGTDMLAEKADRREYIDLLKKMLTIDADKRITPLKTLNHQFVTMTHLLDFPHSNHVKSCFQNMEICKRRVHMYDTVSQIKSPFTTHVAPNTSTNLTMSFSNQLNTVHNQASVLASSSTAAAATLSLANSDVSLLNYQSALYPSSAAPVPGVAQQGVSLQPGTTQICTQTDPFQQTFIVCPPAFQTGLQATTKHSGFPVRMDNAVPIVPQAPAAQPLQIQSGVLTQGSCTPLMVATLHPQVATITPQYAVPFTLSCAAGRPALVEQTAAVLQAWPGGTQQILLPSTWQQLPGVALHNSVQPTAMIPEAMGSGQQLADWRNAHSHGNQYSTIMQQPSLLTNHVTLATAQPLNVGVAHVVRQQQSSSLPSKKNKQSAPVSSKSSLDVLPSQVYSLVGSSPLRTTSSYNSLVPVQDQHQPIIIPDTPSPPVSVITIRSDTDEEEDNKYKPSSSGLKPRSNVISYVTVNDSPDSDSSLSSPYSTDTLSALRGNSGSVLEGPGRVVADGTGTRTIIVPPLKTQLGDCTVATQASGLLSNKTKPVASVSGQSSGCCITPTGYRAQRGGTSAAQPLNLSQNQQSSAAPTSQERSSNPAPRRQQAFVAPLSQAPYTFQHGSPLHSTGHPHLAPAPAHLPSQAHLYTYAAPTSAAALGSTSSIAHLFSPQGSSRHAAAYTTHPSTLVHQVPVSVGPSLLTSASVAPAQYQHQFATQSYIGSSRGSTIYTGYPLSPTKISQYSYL
# Sequence of Dual specificity tyrosine-phosphorylation-regulated kinase 1B (Homo sapiens) (Q9Y463 whole entry, looked up): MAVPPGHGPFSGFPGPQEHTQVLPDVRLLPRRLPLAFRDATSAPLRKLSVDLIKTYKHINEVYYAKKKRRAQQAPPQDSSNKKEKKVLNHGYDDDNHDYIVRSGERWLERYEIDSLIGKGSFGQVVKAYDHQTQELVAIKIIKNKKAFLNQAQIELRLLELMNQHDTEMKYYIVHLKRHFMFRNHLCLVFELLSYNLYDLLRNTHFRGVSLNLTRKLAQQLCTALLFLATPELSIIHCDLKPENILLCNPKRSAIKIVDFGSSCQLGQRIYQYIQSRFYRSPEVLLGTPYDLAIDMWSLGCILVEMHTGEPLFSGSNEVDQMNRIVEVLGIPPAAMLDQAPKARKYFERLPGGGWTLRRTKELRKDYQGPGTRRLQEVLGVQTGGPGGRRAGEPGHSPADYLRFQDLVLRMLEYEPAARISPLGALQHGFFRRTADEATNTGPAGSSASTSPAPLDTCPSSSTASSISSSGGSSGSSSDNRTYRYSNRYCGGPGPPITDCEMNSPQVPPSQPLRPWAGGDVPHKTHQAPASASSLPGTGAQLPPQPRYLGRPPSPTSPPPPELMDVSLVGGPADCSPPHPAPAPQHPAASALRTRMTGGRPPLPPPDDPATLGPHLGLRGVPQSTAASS
# Sequence of Glycogen synthase kinase-3 beta (Homo sapiens) (P49841 whole entry, looked up): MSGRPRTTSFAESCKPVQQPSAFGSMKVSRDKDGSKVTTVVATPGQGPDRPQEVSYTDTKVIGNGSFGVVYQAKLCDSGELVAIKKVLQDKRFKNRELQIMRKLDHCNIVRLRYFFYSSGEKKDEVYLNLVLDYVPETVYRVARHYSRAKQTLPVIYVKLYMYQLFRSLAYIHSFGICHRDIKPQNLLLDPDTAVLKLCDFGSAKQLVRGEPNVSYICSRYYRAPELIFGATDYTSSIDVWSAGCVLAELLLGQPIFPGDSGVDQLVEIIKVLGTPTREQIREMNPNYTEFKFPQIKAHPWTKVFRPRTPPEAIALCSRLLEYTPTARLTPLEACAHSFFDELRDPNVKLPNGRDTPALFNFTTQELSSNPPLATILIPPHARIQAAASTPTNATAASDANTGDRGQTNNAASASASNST
# Sequence of Glycogen synthase kinase-3 alpha (Homo sapiens) (P49840 2-483 limits assumed): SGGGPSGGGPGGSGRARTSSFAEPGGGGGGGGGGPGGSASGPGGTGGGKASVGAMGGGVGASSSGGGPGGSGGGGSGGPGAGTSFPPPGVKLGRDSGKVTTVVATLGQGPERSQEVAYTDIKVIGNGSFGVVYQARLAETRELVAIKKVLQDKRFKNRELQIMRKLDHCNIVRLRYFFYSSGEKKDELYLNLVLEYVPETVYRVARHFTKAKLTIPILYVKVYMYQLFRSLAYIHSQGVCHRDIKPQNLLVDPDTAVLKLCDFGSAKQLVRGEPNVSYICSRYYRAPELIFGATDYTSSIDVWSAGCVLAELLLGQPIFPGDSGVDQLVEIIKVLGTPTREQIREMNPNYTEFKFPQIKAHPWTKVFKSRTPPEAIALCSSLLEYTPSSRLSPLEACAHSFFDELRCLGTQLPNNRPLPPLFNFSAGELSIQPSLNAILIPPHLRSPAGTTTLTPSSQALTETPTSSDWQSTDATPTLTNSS
# Sequence of Mitogen-activated protein kinase 9 (Homo sapiens) (P45984 whole entry, looked up): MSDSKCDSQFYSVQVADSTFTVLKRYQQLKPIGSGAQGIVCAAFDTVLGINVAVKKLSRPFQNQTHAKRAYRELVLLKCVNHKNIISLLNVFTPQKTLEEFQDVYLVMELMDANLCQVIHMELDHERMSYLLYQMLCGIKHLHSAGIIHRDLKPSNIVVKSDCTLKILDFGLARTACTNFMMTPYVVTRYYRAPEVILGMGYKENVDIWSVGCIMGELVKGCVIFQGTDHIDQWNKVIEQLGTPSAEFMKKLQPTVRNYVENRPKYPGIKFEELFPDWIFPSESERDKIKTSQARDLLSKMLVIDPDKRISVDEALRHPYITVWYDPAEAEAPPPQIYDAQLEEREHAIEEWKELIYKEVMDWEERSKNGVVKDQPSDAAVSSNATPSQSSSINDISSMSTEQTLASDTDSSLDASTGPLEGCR
Compound,inhibition [1],inhibition [2],inhibition [3],inhibition [4],inhibition [5],inhibition [6],inhibition [7],inhibition [8],inhibition [9],inhibition [10],inhibition [11],inhibition [12],inhibition [13],inhibition [14],inhibition [15],inhibition [16],inhibition [17],inhibition [18],inhibition [19],inhibition [20]
CNC(=O)c1cncc(/C=C/c2ccccc2C)c1,2.09%,1.38%,1.83%,0.2%,0.92%,1.99%,3.1%,5.39%,12.3%,5.07%,10.8%,2.37%,3.05%,3.2%,3.78%,3.59%,5.08%,7.05%,5.85%,4.41%
COc1cc2c(cc1Nc1nc(Nc3cccc(F)c3C(N)=O)c3cc[nH]c3n1)N(C(=O)CN1CCN(C(C)C)CC1)CC2,1.39%,1.82%,10.2%,3.8%,9.06%,2.66%,5.93%,1.62%,2.06%,0.46%,3.89%,0.07%,21.8%,3.33%,15.4%,3.04%,18.2%,2.66%,7.45%,2.64%
COc1cc(N2CCN(C(C)C)CC2)ccc1Nc1nc(Nc2cccc3ncccc23)c2cc[nH]c2n1,1.89%,0.19%,5.87%,1.41%,7.46%,-1.54%,-1.74%,0.06%,3.49%,0.31%,5.17%,-1.1%,3.6%,1.11%,6.13%,0.17%,5.14%,-2.97%,-0.36%,-2.04%
O=C(O[C@H]1CN[C@H](C#Cc2cc3ncnc(Nc4ccc(OCc5cccc(F)c5)c(Cl)c4)c3s2)C1)N1CCOCC1,2.04%,2.71%,6.81%,-1.11%,-0.95%,3.84%,3.68%,3.45%,4.35%,2.75%,4.2%,1.86%,0.81%,2.71%,4.99%,3.19%,7.19%,7.72%,5.38%,4.82%
Fc1cccc(COc2ccc(Nc3ncncc3C#Cc3ccccc3)cc2Cl)c1,2.05%,2.88%,5.18%,0.4%,1.45%,3.74%,4.05%,3.26%,4.91%,2.3%,6.26%,3.88%,4.2%,1.31%,1.7%,2.97%,7.96%,5.17%,4.95%,4.94%
CN1CCC(C(=O)Nc2n[nH]c3nc(-c4ccc(O)cc4)c(Br)cc23)CC1,3.67% and 4.52%,9.4% and 10.2%,43.4% and 51.8%,29.6% and 27.7%,66.8% and 67%,6.68% and 6.28%,33.7% and 34%,78.2% and 80.5%,83.2% and 81.7%,–,–,2.86% and -1.65%,20.1% and 19.3%,0.89% and 1.06%,5.87% and 4.37%,5.88% and 4.7%,16.6% and 13.9%,6.51% and 1.55%,12.1% and 3.95%,5.16% and 1.61%
CCS(=O)(=O)c1ccc(OC)c(Nc2ncc(-c3cccc(F)c3)o2)c1,12.1%,4.83%,26%,0.76%,12.2%,5.21%,13.7%,2.67%,5.61%,2.72%,4.08%,1.26%,23.8%,4.37%,30%,7.66%,7.11%,6.33%,7.09%,4.68%
Cc1nnc(-c2cccc(-c3ccc(C(=O)NCC4CC4)cc3)c2)o1,2.8%,3%,6.39%,0.21%,1.06%,3.15%,5.04%,4.33%,14.8%,3.05%,11.6%,4.5%,4.32%,2.08%,-0.47%,3.54%,6.68%,2.73%,5.62%,5.36%
N#Cc1cccc(Nc2ncc(-c3ccccc3)o2)c1,1.97%,1.47%,5.95%,-0.09%,3.53%,0.71%,2.45%,5.76%,25.6%,2.85%,16.9%,3.5%,20.2%,6.92%,36.4%,1.32%,2.85%,1.39%,3.01%,2.87%
CS(=O)(=O)CCNCc1ccc(-c2ccc3ncnc(Nc4ccc(OCc5cccc(C(F)(F)F)c5)cc4)c3c2)o1,1.18%,2.76%,5.29%,-0.58%,1.03%,3.45%,6.22%,2.81%,1.39%,1.65%,3.05%,-0.56%,2.78%,0.9%,7.06%,3.75%,7.64%,5.63%,5.84%,4.22%
CN1CCC(n2cnc(-c3ccc(F)cc3)c2-c2ccnc(NCCO)n2)CC1,3.15%,3.36%,3.78%,-0.1%,1.43%,2.57%,3.9%,3.17%,5.09%,3.17%,7.21%,3.91%,7.67%,2.19%,4.16%,8.58%,37.3%,2.94%,6.12%,3.9%
Cc1cc(O)cc(C)c1/C=C/c1cncc(C(=O)OC(C)(C)C)c1,6.2%,5.61%,8.73%,3.58%,7.3%,1.52%,3.56%,4.43%,8.44%,4.6%,7.76%,2.63%,7.33%,1.55%,2.43%,1.52%,1.71%,2.41%,4.61%,1.22%
CCOc1ccc2c(-c3ccnc(Nc4cc(OC)cc(C(F)(F)F)c4)n3)cnn2n1,21.8%,5.33%,21.6%,8.29%,38.8%,1.12%,5.62%,9.42%,30.3%,9.12%,28%,20.1%,61.9%,4.81%,24.3%,1.36%,5.36%,0.19%,0.63%,0.36%
